# From PubChem BioAssay (EPA / NIEHS)
# Values joined by “and” are separate entries in the source; they are usually repeats but may differ in a detail not shown here. Identical values can stand only once. Records with an inconclusive call do not appear. Some compounds were tested as several samples or in several runs, with calls that do not always agree. Active and inactive are the calls of the source. The calls were made as follows, unless noted: active = hit-call score of the fitted dose curve at least 0.9, where 1 is the maximum; inconclusive = response in the unintended direction; inactive = score below 0.9.
# Experiments:
# [1] = CPHEA_Stoker_NIS_Cytotoxicity: Cytotoxicity Assessment for CPHEA's Radioactive Iodide Uptake (RAIU) Assay for Sodium/Iodide Symporter (NIS) Inhibition, Stoker and Laws Labs (AID 2283897);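 as to AC50: active means loss of ATP signal versus DMSO meaning cytotoxicity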
# Outline: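 hNIS-HEK293T-EPA human kidney cells were exposed for 2 hours at room temperature to test chemicals (0.001–100uM, 0.5% final DMSO) in HEPES-buffered HBSS, pH 7.4. Viability was read as ATP content by luciferase bioluminescence, loss of signal versus DMSO.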
# [2] = system: frog Estrogen Receptor (ER2), gene 100174814; assay: ATG_frER2_XSP2: Attagene TRANS-FACTORIAL Multi-Species (XSP2) HepG2 Assay for frog Estrogen Receptor (ER2) (AID 2283828)
# Outline: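 Read-out: reporter transcript levels by RT-PCR with 6-FAM primer extension, HpaI digestion and capillary electrophoresis, scored as induction over DMSO control. Transfected HepG2 carrying Xenopus ER2–GAL4 chimera; compounds incubated 24 h.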
# [3] = biological target: Nuclear receptor subfamily 1 group I member 2 (Mus musculus) (UniProt O54915); assay: ATG_mPXR_XSP2: Attagene TRANS-FACTORIAL Multi-Species (XSP1) HepG2 Assay for mouse Pregnane X Receptor (PXR) (AID 2283831)
# Sequence of Nuclear receptor subfamily 1 group I member 2 (Mus musculus) (O54915 whole entry, looked up, the tested form may be a part): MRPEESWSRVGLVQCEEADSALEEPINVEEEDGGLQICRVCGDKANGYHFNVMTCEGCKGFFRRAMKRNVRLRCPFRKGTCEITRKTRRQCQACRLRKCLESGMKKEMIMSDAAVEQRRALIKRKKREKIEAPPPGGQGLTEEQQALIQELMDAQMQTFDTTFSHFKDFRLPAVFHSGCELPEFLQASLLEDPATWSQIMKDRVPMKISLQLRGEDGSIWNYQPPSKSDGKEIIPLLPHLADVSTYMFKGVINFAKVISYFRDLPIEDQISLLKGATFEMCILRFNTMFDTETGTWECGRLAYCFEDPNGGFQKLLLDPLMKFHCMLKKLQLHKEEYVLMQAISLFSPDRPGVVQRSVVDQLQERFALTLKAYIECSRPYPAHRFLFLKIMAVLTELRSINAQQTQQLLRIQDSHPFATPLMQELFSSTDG
# Outline: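 HepG2 cells transiently transfected with GAL4-UAS reporter units expressing chimeric NR-Gal4 proteins; 24 h compound exposure. Reporter mRNA quantified by RT-PCR and capillary electrophoresis fluorescence; gain of signal fitted against DMSO.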
# [4] = biological target: zebrafish Thyroid Hormone Receptor alpha (TRa), thraa (gene 30670) (UniProt Q98867); assay: ATG_zfTRa_XSP2: Attagene TRANS-FACTORIAL Multi-Species (XSP1) HepG2 Assay for zebrafish Thyroid Hormone Receptor alpha (TRa) (AID 2283832);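 also: actives raise zebrafish TRa-Gal4 reporter transcript above DMSO baseline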
# Sequence of zebrafish Thyroid Hormone Receptor alpha (TRa), thraa (gene 30670) (Q98867 whole entry, looked up, the tested form may be a part): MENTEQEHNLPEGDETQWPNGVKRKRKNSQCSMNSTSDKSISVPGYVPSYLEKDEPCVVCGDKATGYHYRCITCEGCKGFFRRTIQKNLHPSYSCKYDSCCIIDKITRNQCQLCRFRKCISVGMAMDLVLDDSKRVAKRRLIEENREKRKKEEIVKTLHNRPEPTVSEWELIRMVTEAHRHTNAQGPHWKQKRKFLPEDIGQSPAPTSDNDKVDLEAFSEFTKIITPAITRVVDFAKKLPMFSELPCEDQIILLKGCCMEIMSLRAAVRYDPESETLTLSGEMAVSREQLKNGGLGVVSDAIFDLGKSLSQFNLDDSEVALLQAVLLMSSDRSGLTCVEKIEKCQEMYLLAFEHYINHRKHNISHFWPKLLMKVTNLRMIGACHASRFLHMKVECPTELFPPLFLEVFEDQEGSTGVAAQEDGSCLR
# Outline: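 Multiplexed TRANS reporter format in HepG2; the medium also contained 3 nM 6-alpha-fluorotestosterone and 1.5 nM norgestrel. Reporter mRNA after 24 h read by RT-PCR and capillary electrophoresis, scored as induction over DMSO.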
# [5] = system: zebrafish Peroxisome Proliferator-activated Receptor gamma (PPARg), gene 557037; assay: ATG_zfPPARg_XSP2: Attagene TRANS-FACTORIAL Multi-Species (XSP2) HepG2 Assay for zebrafish Peroxisome Proliferator-activated Receptor gamma (PPARg) (AID 2283833);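 also: reporter mRNA from a zebrafish PPARg GAL4 chimera measured by RT-PCR and capillary electrophoresis; actives increase reporter signal over DMSO so AC50 reflects activation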
# Outline: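 HepG2 cells transiently transfected with multiplexed GAL4-UAS reporter units expressing chimeric NR-Gal4 receptors, dosed 24 h. Reporter mRNA quantified by RT-PCR, fluorescent labelling, HpaI digestion and capillary electrophoresis; gain of signal fitted against DMSO.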
# [6] = system: turtle Thyroid Hormone Receptor, alpha (TRa), gene 101949057; assay: ATG_trTRa_XSP2: Attagene TRANS-FACTORIAL Multi-Species (XSP1) HepG2 Assay for turtle Thyroid Hormone Receptor, alpha (TRa) (AID 2283834);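 also: hits raise reporter mRNA over the DMSO baseline so AC50 marks activators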
# Outline: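 HepG2 cells transiently transfected with GAL4-UAS reporter units for chimeric turtle TRa-Gal4; mRNA measured 24 h after dosing by RT-PCR and capillary electrophoresis fluorescence, gain of signal fitted against DMSO.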
# [7] = ATG_M_61_XSP2: Attagene TRANS-FACTORIAL Multi-Species (XSP2) HepG2 Assay for M61 Transcription Factor (Internal Marker) (AID 2283835; active = hit-call score of the fitted dose curve at least 0.9, where 1 is the maximum; inactive = score below 0.9;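 also: active means a rise in signal above the DMSO baseline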)
# Outline: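 Internal background marker, read as RT-PCR/capillary-electrophoresis reporter mRNA 24 h post-dose in transiently transfected HepG2 cells. Androgen receptor stimulated with 3 nM 6-alpha-fluorotestosterone plus 1.5 nM norgestrel; gain of signal versus DMSO analysed.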
# [8] = biological target: zebrafish Thyroid Hormone Receptor beta (TRb), thrb (gene 30607) (UniProt Q9PVE4); assay: ATG_zfTRb_XSP2: Attagene TRANS-FACTORIAL Multi-Species (XSP1) HepG2 Assay for zebrafish Thyroid Hormone Receptor beta (TRb) (AID 2283836)
# Sequence of zebrafish Thyroid Hormone Receptor beta (TRb), thrb (gene 30607) (Q9PVE4 whole entry, looked up): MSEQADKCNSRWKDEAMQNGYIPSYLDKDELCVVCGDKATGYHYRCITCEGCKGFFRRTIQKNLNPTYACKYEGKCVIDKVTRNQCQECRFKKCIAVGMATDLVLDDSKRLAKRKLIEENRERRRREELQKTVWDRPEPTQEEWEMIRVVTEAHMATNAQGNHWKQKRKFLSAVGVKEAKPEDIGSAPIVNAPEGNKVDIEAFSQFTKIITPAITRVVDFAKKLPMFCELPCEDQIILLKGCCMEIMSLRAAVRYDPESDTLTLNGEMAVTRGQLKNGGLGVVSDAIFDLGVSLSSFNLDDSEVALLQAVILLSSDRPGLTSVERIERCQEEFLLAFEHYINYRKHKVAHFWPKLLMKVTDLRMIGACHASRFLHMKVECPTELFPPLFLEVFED
# Outline: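 Multiplexed trans-activation in HepG2 cells, 24 h treatment, with reporter mRNA read by RT-PCR and capillary electrophoresis. Gain-of-signal against DMSO.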
# [9] = biological target: human Thyroid hormone Receptor alpha (TRa), THRA (gene 7067) (UniProt P10827); assay: ATG_hTRa_XSP2: Attagene TRANS-FACTORIAL Multi-Species (XSP2) HepG2 Assay for human Thyroid hormone Receptor alpha (TRa) (AID 2283838)
# Sequence of human Thyroid hormone Receptor alpha (TRa), THRA (gene 7067) (P10827 whole entry, looked up, the tested form may be a part): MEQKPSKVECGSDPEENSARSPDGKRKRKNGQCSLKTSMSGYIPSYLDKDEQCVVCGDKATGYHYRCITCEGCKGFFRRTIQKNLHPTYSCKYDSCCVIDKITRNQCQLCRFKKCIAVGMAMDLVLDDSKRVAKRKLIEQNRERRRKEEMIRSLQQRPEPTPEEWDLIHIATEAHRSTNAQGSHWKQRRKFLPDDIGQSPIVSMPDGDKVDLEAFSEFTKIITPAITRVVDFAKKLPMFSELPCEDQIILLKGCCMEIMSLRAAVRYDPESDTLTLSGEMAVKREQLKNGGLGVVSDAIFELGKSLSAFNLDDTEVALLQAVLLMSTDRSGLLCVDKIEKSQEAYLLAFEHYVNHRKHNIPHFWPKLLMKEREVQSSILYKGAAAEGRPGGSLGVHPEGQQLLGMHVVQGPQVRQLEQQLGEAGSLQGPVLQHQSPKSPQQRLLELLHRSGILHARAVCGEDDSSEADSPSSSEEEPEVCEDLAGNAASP
# Outline: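 Gain-of-signal in reporter mRNA, relative to DMSO, after 24 h dosing of transfected HepG2; quantitation by RT-PCR fragment analysis on capillary electrophoresis.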
# [10] = biological target: frog Thyroid hormone Receptor alpha (TRa), thra-a (gene 397942) (UniProt P15204); assay: ATG_frTRa_XSP2: Attagene TRANS-FACTORIAL Multi-Species (XSP2) HepG2 Assay for frog Thyroid hormone Receptor alpha (TRa) (AID 2283839);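 as to AC50: AC50 reflects induction of frog TRa-driven reporter mRNA above DMSO baseline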
# Sequence of frog Thyroid hormone Receptor alpha (TRa), thra-a (gene 397942) (P15204 whole entry, looked up, the tested form may be a part): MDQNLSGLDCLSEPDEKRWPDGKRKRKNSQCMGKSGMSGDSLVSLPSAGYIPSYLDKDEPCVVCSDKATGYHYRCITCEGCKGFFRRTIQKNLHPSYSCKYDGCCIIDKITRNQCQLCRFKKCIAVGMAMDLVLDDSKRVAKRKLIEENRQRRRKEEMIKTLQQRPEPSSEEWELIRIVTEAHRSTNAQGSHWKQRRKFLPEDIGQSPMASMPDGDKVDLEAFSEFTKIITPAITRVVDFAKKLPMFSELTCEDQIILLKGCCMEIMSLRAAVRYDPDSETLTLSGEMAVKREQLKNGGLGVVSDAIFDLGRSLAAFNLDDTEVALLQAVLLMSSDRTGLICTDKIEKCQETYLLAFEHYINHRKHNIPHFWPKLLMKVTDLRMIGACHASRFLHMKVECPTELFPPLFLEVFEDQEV
# Outline: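 HepG2 transiently transfected with multiplexed GAL4-UAS reporters driven by frog TRa-Gal4 chimeras; 24 h chemical exposure. Reporter mRNA quantified by RT-PCR, FAM labelling, HpaI digestion and capillary electrophoresis; gain of signal versus DMSO.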
# [11] = biological target: human Thyroid hormone Receptor beta (TRb), THRB (gene 7068) (UniProt P10828); assay: ATG_hTRb_XSP2: Attagene TRANS-FACTORIAL Multi-Species (XSP2) HepG2 Assay for human Thyroid hormone Receptor beta (TRb) (AID 2283840);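 also: actives raise reporter mRNA so potency reflects agonist-like gain of signal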
# Sequence of human Thyroid hormone Receptor beta (TRb), THRB (gene 7068) (P10828 whole entry, looked up, the tested form may be a part): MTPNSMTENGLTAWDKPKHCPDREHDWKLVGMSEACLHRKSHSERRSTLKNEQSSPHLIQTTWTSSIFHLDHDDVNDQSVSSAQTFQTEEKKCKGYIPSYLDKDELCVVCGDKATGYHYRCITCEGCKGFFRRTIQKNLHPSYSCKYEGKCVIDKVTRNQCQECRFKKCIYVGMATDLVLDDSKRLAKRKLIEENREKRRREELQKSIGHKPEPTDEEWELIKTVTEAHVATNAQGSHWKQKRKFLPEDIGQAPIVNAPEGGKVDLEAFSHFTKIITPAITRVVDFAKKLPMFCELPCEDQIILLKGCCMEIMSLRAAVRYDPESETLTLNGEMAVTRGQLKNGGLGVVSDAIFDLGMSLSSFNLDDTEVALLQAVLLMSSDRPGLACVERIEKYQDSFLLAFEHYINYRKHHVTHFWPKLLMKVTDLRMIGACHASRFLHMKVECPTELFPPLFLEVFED
# Outline: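 HepG2 transiently transfected with a multi-species panel including a human TRb–Gal4 chimera driving Gal4-UAS reporters; medium contained 3 nM 6-alpha-fluorotestosterone and 1.5 nM norgestrel. 24 h dosing; RT-PCR/capillary electrophoresis readout; positive-direction fit vs DMSO.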
# [12] = biological target: Peroxisome proliferator-activated receptor gamma (Homo sapiens) (UniProt P37231); assay: ATG_hPPARg_XSP2: Attagene TRANS-FACTORIAL Multi-Species (XSP2) HepG2 Assay for human Peroxisome Proliferator-activated Receptor gamma (PPARg) (AID 2283829);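 also: actives raise reporter mRNA above DMSO so AC50 reflects PPARg activation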
# Sequence of Peroxisome proliferator-activated receptor gamma (Homo sapiens) (P37231 whole entry, looked up, the tested form may be a part): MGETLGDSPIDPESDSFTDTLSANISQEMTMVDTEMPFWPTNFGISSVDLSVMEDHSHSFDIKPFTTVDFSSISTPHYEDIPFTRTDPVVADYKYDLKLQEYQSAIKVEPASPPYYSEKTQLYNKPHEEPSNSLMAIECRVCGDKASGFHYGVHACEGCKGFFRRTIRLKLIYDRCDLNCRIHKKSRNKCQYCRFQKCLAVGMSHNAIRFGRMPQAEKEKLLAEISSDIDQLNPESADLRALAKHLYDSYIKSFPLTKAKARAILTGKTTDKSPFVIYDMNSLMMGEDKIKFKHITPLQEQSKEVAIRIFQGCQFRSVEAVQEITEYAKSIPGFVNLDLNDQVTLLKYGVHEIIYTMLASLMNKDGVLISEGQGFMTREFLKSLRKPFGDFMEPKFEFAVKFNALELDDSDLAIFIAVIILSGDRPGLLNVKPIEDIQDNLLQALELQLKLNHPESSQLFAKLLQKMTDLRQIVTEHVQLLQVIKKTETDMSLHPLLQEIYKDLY
# Outline: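 HepG2 cells transiently transfected with GAL4-UAS reporter units driven by chimeric NR-Gal4 proteins; androgen receptor stimulated with 3 nM 6-alpha-fluorotestosterone and 1.5 nM norgestrel. After 24 h, reporter mRNA quantified by RT-PCR and capillary electrophoresis versus DMSO.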
# [13] = biological target: mouse Peroxisome Proliferator-activated Receptor gamma (PPARg), Pparg (gene 19016) (UniProt P37238); assay: ATG_mPPARg_XSP2: Attagene TRANS-FACTORIAL Multi-Species (XSP2) HepG2 Assay for mouse Peroxisome Proliferator-activated Receptor gamma (PPARg) (AID 2283830);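 also: hits are gains in reporter mRNA above DMSO so AC50 marks activation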
# Sequence of mouse Peroxisome Proliferator-activated Receptor gamma (PPARg), Pparg (gene 19016) (P37238 whole entry, looked up, the tested form may be a part): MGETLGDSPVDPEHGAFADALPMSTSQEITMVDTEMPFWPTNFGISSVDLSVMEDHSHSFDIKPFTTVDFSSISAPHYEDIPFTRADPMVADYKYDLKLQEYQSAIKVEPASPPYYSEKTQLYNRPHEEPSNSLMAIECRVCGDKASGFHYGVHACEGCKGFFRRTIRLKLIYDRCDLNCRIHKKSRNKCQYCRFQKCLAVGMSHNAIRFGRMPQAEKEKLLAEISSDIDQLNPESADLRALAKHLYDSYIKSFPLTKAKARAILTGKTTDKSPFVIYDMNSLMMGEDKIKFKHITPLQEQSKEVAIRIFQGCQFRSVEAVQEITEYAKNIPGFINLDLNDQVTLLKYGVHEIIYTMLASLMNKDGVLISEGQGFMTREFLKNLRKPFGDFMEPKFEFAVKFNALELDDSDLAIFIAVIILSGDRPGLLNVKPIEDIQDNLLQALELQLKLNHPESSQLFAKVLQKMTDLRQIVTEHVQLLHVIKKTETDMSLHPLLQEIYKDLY
# Outline: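 Multiplexed TRANS reporter readout: after 24 h chemical exposure of transfected HepG2 cells (with 3 nM 6-alpha-fluorotestosterone, 1.5 nM norgestrel present), RNA reverse-transcribed, amplified, 6-FAM-labelled and resolved by capillary electrophoresis; mouse PPARg-Gal4 induction scored against DMSO.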
# [14] = ATG_XTT_Cytotoxicity_XSP2: Cytotoxicity Assessment in the Attagene TRANS-FACTORIAL Multi-Species (XSP2) HepG2 Assay (AID 2283837)
# Outline: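 XTT-based cell number read-out in human HepG2 liver cells carrying transfected reporter units, measured 24 h after chemical dosing. Activity is signal loss versus DMSO baseline.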
structure (smiles),measurement,setting,value
CCOP(=S)(Oc1cnc(C(C)(C)C)nc1)OC(C)C (stereo not drawn),outcome,[1],inactive
CC1(C(=O)Nc2ccc(O)c(Cl)c2Cl)CCCCC1,outcome,[1],inactive
CSc1nc(NC(C)C)nc(NC(C)C)n1,outcome,[1],inactive
CC(C)=CC1C(C(=O)OCN2C(=O)C3=C(CCCC3)C2=O)C1(C)C (stereo not drawn),AC50,[1],35.4 µM (active)
CCCCN(CC)c1c([N+](=O)[O-])cc(C(F)(F)F)cc1[N+](=O)[O-],outcome,[1],inactive
C#CC(C)(C)NC(=O)c1cc(Cl)cc(Cl)c1,outcome,[2],inactive
same,AC50,[3],26.8 µM (active)
same,outcome,[4],inactive
same,outcome,[5],inactive
same,outcome,[6],inactive
same,outcome,[7],inactive
same,outcome,[8],inactive
same,outcome,[9],inactive
same,AC50,[10],26.8 µM (active)
same,outcome,[11],inactive
FC(F)C(F)(F)OCC(Cn1cncn1)c1ccc(Cl)cc1Cl (stereo not drawn),outcome,[1],inactive
COc1ccc(C(=CC(=O)N2CCOCC2)c2ccc(Cl)cc2)cc1OC,AC50,[2],52.4 µM (active)
same,outcome,[2],inactive
same,AC50,[12],19.8 µM (active)
same,outcome,[12],inactive
same,AC50,[13],29.3 µM (active)
same,outcome,[13],inactive
same,AC50,[3],4.65 µM (active) and 4.32 µM (active)
same,outcome,[4],inactive
same,outcome,[5],inactive
same,outcome,[7],inactive
same,outcome,[8],inactive
same,outcome,[14],inactive
same,outcome,[9],inactive
same,outcome,[10],inactive
same,outcome,[11],inactive
C=C(C)[C@H]1Cc2c(ccc3c2O[C@@H]2COc4cc(OC)c(OC)cc4[C@@H]2C3=O)O1,outcome,[1],inactive
COc1cccc(C(=O)NN(C(=O)c2cc(C)cc(C)c2)C(C)(C)C)c1C,outcome,[1],inactive
